The values below come from publication PMC4336329 (PLoS ONE, 2015).

Screen size: about 310,000 compounds; about 14,000 (4.5%) showed an effect of 50% or more. Effects have a minus sign here. Only a selection was taken, and strong results are over-represented in it overall.
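Further: peak tail current of the secondary pulse compared with the same well before compound.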

In the test the target is human ether-à-go-go-related gene (hERG) potassium channel (human, UniProt Q12809). Put plainly: primary screen, population patch clamp on CHO cells stably expressing hERG; higher = less effect of the substance.
Sequence of human ether-à-go-go-related gene (hERG) potassium channel (Q12809 whole entry, looked up): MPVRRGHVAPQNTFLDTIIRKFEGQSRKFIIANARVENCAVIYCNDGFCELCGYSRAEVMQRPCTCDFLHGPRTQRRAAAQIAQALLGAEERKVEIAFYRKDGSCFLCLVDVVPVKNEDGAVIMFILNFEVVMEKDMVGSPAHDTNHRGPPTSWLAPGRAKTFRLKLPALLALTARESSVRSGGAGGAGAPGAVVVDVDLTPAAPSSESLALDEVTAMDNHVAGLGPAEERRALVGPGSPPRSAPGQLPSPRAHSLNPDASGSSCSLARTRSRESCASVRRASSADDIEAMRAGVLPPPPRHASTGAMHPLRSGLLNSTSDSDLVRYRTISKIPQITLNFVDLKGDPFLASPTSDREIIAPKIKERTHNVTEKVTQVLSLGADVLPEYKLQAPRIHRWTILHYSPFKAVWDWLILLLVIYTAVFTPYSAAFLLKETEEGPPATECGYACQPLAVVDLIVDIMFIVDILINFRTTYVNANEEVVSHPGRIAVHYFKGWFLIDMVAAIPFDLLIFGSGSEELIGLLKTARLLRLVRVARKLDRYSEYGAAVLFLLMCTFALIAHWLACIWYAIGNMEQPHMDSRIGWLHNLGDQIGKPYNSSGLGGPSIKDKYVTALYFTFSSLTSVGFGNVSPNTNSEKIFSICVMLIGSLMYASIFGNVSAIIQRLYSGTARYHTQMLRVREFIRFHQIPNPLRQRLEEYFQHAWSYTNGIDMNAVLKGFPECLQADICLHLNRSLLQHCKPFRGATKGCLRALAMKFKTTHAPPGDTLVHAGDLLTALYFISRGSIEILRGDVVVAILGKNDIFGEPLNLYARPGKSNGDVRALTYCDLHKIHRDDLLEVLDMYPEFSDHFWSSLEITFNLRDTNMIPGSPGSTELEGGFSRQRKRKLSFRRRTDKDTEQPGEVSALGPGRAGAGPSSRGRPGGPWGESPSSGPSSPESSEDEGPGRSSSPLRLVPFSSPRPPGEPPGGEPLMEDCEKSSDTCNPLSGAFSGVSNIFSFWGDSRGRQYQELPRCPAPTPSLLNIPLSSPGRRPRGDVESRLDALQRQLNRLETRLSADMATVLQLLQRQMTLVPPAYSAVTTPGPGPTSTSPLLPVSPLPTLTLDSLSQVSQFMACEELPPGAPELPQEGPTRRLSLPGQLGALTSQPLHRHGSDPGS
As to `COc1cccc(NC(=S)N(CCCN2CCCC2)Cc2cccn2Cc2ccc(Cl)cc2)c1`, the “hERG current change (%, negative = inhibition) at 10uM” value was -41.2%.

As for `O=C(CCNS(=O)(=O)c1cccc2nsnc12)N1CCN(c2ccccn2)CC1`, the “hERG current change (%, negative = inhibition) at 10uM” value was -24%.

Regarding `Cc1cccc(OCC(=O)N2CCN(C(=O)c3ccc([N+](=O)[O-])cc3)CC2)c1`, the “hERG current change (%, negative = inhibition) at 10uM” value is reported as -68.8%.

With `O=C1CCN(Cc2ccccc2)CCN1[C@H](COc1ccccc1)Cc1ccccc1`, the “hERG current change (%, negative = inhibition) at 10uM” value is -56.4%.

On to `COc1ccc(CCNC(=O)c2c[nH]c3ccccc3c2=O)cc1OC`, for which the “hERG current change (%, negative = inhibition) at 10uM” value is -1.95%.

Turning to `CCOC(=O)c1c(-c2ccccc2)csc1NC(=O)/C(C#N)=C/c1ccc(O)c(OC)c1`, the “hERG current change (%, negative = inhibition) at 10uM” value is given as -7.1%.

Regarding `CC(=O)c1cc2c(cc1NC(=O)CCc1c(C)nc3ncnn3c1C)OCO2`, the “hERG current change (%, negative = inhibition) at 10uM” value came to -10.1%.

Turning to `CCOc1ccc2c(c1)ncn2Cc1ccccc1`, the “hERG current change (%, negative = inhibition) at 10uM” value stood at 8.33%.

As for `CCN(CC)c1ccc(-c2sc(Nc3ccccc3)n[n+]2-c2ccc(F)cc2)cc1.[Cl-]`, the “hERG current change (%, negative = inhibition) at 10uM” value was -71.6%.

For the compound `Br.CCOc1ccccc1OCC(=O)NN1Cc2ccccc2C1=N`, the “hERG current change (%, negative = inhibition) at 10uM” value is on record as -73.5%.

Regarding `CCOc1ccc(-n2c(SCC(=O)NC)nnc2-c2ccco2)cc1`, the “hERG current change (%, negative = inhibition) at 10uM” value is -27.5%.

Turning to `O=C1Nc2ccccc2C1(O)c1ccccc1O` (centres unmarked), the “hERG current change (%, negative = inhibition) at 10uM” value is 34.6%.

With `Cc1ccc(S(=O)(=O)NC2=NCN(CCOC(=O)c3ccc([N+](=O)[O-])cc3)CN2)cc1`, the “hERG current change (%, negative = inhibition) at 10uM” value is listed as 12.7%.

For the compound `O=C(N/N=C/c1cccc(Oc2ccc([N+](=O)[O-])cc2[N+](=O)[O-])c1)c1cncc(Br)c1`, the “hERG current change (%, negative = inhibition) at 10uM” value was -32.1%.

Take `CSC(=Nc1ccccc1)Nc1ccccc1`: the “hERG current change (%, negative = inhibition) at 10uM” value is recorded as -15.8%.

For the compound `Cc1nonc1CC(=O)N1CCCC(C(=O)c2cccc(C(F)(F)F)c2)C1` (centres unmarked), the “hERG current change (%, negative = inhibition) at 10uM” value is on record as -56.2%.

Regarding `Cc1ccc(C)c(S(=O)(=O)N2CCN(c3nc(CN4CCOCC4)nc4sc(C)c(C)c34)CC2)c1`, the “hERG current change (%, negative = inhibition) at 10uM” value was -57.1%.

`COc1cc(C2=NOC(C(=O)Nc3ccc4c(c3)OCO4)C2)cc(OC)c1OC` (centres unmarked): the “hERG current change (%, negative = inhibition) at 10uM” value is 16.6%.

Regarding `CCN1CCN(C(=O)c2c(-c3c(Cl)cccc3Cl)noc2C)CC1`, the “hERG current change (%, negative = inhibition) at 10uM” value is recorded as 20.9%.

Regarding `COc1ccc(OC)c(-c2nn(-c3ccccc3)cc2C(=O)NCC(c2ccco2)N2CCCC2)c1` (centres unmarked), the “hERG current change (%, negative = inhibition) at 10uM” value is listed as -63.7%.

Turning to `CCOCCCNC(C(=O)Nc1ccc(OC)c(Cl)c1)c1ccccc1` (centres unmarked), the “hERG current change (%, negative = inhibition) at 10uM” value is -35.1%.

For `CCn1c(COc2cccc(OC)c2)nnc1SCC(=O)Nc1cccc(OC)c1`, the “hERG current change (%, negative = inhibition) at 10uM” value is -41.1%.

As to `COc1ccc(N(C(=O)c2ccc(S(=O)(=O)N3CCCC3)cc2)C2C=CS(=O)(=O)C2)cc1` (centres unmarked), the “hERG current change (%, negative = inhibition) at 10uM” value is -31.9%.

Turning to `Cc1ccc(C(=O)NC(C)CCc2ccccc2)cc1[N+](=O)[O-]` (centres unmarked), the “hERG current change (%, negative = inhibition) at 10uM” value is recorded as -13.9%.

Turning to `Cc1cccc(C(=O)N2CCN=C2SCc2ccc([N+](=O)[O-])cc2)c1`, the “hERG current change (%, negative = inhibition) at 10uM” value is given as -51.9%.

As for `O=C(NCc1ccc2c(c1)OCO2)c1ccc(Br)s1`, the “hERG current change (%, negative = inhibition) at 10uM” value is 6.32%.

With `O=C(OC(C(=O)NCc1ccc2c(c1)OCO2)c1ccccc1F)c1ccco1` (centres unmarked), the “hERG current change (%, negative = inhibition) at 10uM” value was -31.1%.

As for `Cc1ccccc1C(=O)O/N=C1\CCS(=O)(=O)c2sccc21`, the “hERG current change (%, negative = inhibition) at 10uM” value is 8.17%.

Take `CC(C)Oc1ccc(C(CC(=O)O)NC(=O)Cc2ccc(Cl)cc2)cc1` (centres unmarked): the “hERG current change (%, negative = inhibition) at 10uM” value is 24.8%.

As for `C=C[C@@H]1C2=CCOC(=O)C2=CO[C@H]1O[C@@H]1O[C@H](CO)[C@@H](O)[C@H](O)[C@H]1O`, the “hERG current change (%, negative = inhibition) at 10uM” value came out at 20.1%.

`COc1ccccc1OCC(=O)[O-].[Na+]`: the “hERG current change (%, negative = inhibition) at 10uM” value amounted to 4.6%.

In the case of `C=CCn1c(O)c(C(C)=NCCc2c[nH]c3ccccc23)c(=O)[nH]c1=O`, the “hERG current change (%, negative = inhibition) at 10uM” value was determined as -31.9%.

For `CCOC(=O)c1[nH]ncc1CN1CCCC(C(=O)c2cccc(Cl)c2)C1` (centres unmarked), the “hERG current change (%, negative = inhibition) at 10uM” value is -22.6%.

With `COc1cc(/C=C2\C(=N)N3N=C(S(C)(=O)=O)SC3=NC2=O)ccc1OS(=O)(=O)c1ccc(C)cc1`, the “hERG current change (%, negative = inhibition) at 10uM” value was 6.9%.

With `Cc1cc(Br)cc(C)c1OCCCCN(C)C.O=C(O)C(=O)O`, the “hERG current change (%, negative = inhibition) at 10uM” value was -54.4%.

Consider `Cc1cc(C)c2cccc(N)c2n1`, for which the “hERG current change (%, negative = inhibition) at 10uM” value came out at 20.7%.

With `CCOc1ccccc1NC(=O)CN1CCN(C(=O)C2CCCO2)CC1` (centres unmarked), the “hERG current change (%, negative = inhibition) at 10uM” value is given as -10.6%.

As for `COc1ccc(-c2cc3ccccc3[nH]2)cc1`, the “hERG current change (%, negative = inhibition) at 10uM” value is listed as 7.8%.

Take `COc1ccccc1CCN1CCCC(CN(C)C(=O)c2ccco2)C1` (centres unmarked): the “hERG current change (%, negative = inhibition) at 10uM” value is recorded as -68.9%.

With `CC(C)N1CC23C=CC(O2)C(C(=O)OCc2ccccc2)C3C1=O` (centres unmarked), the “hERG current change (%, negative = inhibition) at 10uM” value is 3.29%.

Turning to `Cc1ccc(C(=O)C(C)OC(=O)Cn2cnc3c2c(=O)n(C)c(=O)n3C)cc1` (centres unmarked), the “hERG current change (%, negative = inhibition) at 10uM” value is on record as -0.153%.

In the case of `CCN1CCN(C(=O)c2ccc(Cl)c(S(=O)(=O)N3CCCCCC3)c2)CC1.Cl`, the “hERG current change (%, negative = inhibition) at 10uM” value is -60.9%.

As to `COC(=O)c1ccc(CSc2ccc3nnc(-c4ccc(F)cc4)n3n2)o1`, the “hERG current change (%, negative = inhibition) at 10uM” value is recorded as -29.1%.

Take `CCc1ccccc1NS(=O)(=O)c1cc(C)ccc1OC`: the “hERG current change (%, negative = inhibition) at 10uM” value is on record as -5.89%.

Take `Cc1cccc(NC(=O)N2CCCCCC2)c1`: the “hERG current change (%, negative = inhibition) at 10uM” value is reported as -8.87%.

For the compound `O=C(c1cc(-c2ccco2)nc2ccccc12)N1CCN(c2ccc(F)cc2)CC1`, the “hERG current change (%, negative = inhibition) at 10uM” value is recorded as -28.8%.

Take `O=c1[nH]oc2cc(Cl)ccc12`: the “hERG current change (%, negative = inhibition) at 10uM” value was 11.3%.

Regarding `Cc1cc(C)c(NC(=O)COC(=O)C2CCCCC2)c(C)c1`, the “hERG current change (%, negative = inhibition) at 10uM” value amounted to 4.87%.

For the compound `CCN(CC)c1ccc(/C=N/NC(=S)NCc2ccccc2)c(O)c1`, the “hERG current change (%, negative = inhibition) at 10uM” value was 12%.

Take `COc1ccc(C(=O)N2CCN(C(=O)c3cc(OC)c(OC)c(OC)c3)CC2)cc1`: the “hERG current change (%, negative = inhibition) at 10uM” value was -17.4%.
